These sequences were tested against RGS6 (assay: pooled miR-30 sensor sort-seq; sequence = guide strand). Settings: shRNA.
With TAATCTGCCAGTTCCAGCCTTG the sensor-assay potency score (higher = more potent) was -0.407. TCAAACGTCGACATTTTCGGAT showed a sensor-assay potency score (higher = more potent) of -0.513. With TAAACTTTCAGCCACTTTGGAC the sensor-assay potency score (higher = more potent) was -0.804. In the case of TTGTCATCTTGCATCTTTGTAA, the sensor-assay potency score (higher = more potent) is reported as -0.676. TCTGTCTTGTCTTTTTTCCGGT gave a sensor-assay potency score (higher = more potent) of 0.0231. For TTTTCAAACAATGTCTGTCGAT, the sensor-assay potency score (higher = more potent) was -0.396. Sequence TAATCTCAAGTGATAGTCGTGA has a sensor-assay potency score (higher = more potent) of 0.294. In the case of TTCTGCTTCATAATCTGCCAGT, the sensor-assay potency score (higher = more potent) is reported as -0.422. TTGGCTGAGTACATGCACCGGG gave a sensor-assay potency score (higher = more potent) of 0.473. For TTTCAAACAATGTCTGTCGATC, the sensor-assay potency score (higher = more potent) was -0.513. TTTGACACACACACACAGGGAA showed a sensor-assay potency score (higher = more potent) of 0.653. TTATTTTGCATTGTCCTCTTAC showed a sensor-assay potency score (higher = more potent) of -0.243.
Further: reference of the scale not given here.
